Data reported in the supplement of paper PMC4466140.

Key:
Assay in all cases: SPOT peptide array binding signal intensity (averaged, normalized) (arbitrary units (background-subtracted, floor 0; scale differs between SH3 domains)); higher = stronger binding of the SH3 domain to the peptide
CaNbp2 = molecular target: CaNbp2
Procedure, shortened: (§1)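 GST-fused SH3 domains from four yeast species were expressed in E. coli BL21(DE3), purified on glutathione Sepharose and incubated at 10 μg/ml overnight at 4°C in TBS-based blocking buffer on cellulose membranes carrying synthetic 15-mer peptides, with cysteines replaced by serines. Bound protein was detected with anti-GST antibody, an HRP anti-mouse secondary and luminol, then imaged and quantified with Genespotter. Binding signal is the normalized, background-subtracted spot intensity averaged over replicates, in arbitrary units that differ between domains.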

CaRvs167 = molecular target: CaRvs167
Procedure, shortened: as §1

CaRvs167-3 = molecular target: CaRvs167-3
Procedure, shortened: as §1

CaSho1 = molecular target: CaSho1
Procedure, shortened: as §1

CaSla1-D1-D2 = molecular target: CaSla1-D1-D2
Procedure, shortened: as §1

CaSla1-D3 = molecular target: CaSla1-D3
Procedure, shortened: as §1

ScAbp1 = molecular target: ScAbp1
Procedure, shortened: as §1

ScBbc1 = molecular target: ScBbc1
Procedure, shortened: as §1

ScBem1-D1 = molecular target: ScBem1-D1
Procedure, shortened: as §1

ScBzz1-D1 = molecular target: ScBzz1-D1
Procedure, shortened: as §1

ScBzz1-D2 = molecular target: ScBzz1-D2
Procedure, shortened: as §1

ScCyk3 = molecular target: ScCyk3
Procedure, shortened: as §1

ScFus1 = molecular target: ScFus1
Procedure, shortened: as §1

ScHof1 = molecular target: ScHof1
Procedure, shortened: as §1

ScHse1 = molecular target: ScHse1
Procedure, shortened: as §1

ScLsb1 = molecular target: ScLsb1
Procedure, shortened: as §1

ScLsb2 = molecular target: ScLsb2
Procedure, shortened: as §1

ScLsb3 = molecular target: ScLsb3
Procedure, shortened: as §1

ScLsb4 = molecular target: ScLsb4
Procedure, shortened: as §1

ScMyo3 = molecular target: ScMyo3
Procedure, shortened: as §1

ScMyo5 = molecular target: ScMyo5
Procedure, shortened: as §1

ScNbp2 = molecular target: ScNbp2
Procedure, shortened: as §1

ScPex13 = molecular target: ScPex13
Procedure, shortened: as §1

ScRvs167 = molecular target: ScRvs167
Procedure, shortened: as §1

ScSho1 = molecular target: ScSho1
Procedure, shortened: as §1

ScSla1-D1-D2 = molecular target: ScSla1-D1-D2
Procedure, shortened: as §1

ScSla1-D3 = molecular target: ScSla1-D3
Procedure, shortened: as §1

SpAbp1-D1 = molecular target: SpAbp1-D1
Procedure, shortened: as §1

SpBbc1 = molecular target: SpBbc1
Procedure, shortened: as §1

SpBzz1-D1 = molecular target: SpBzz1-D1
Procedure, shortened: as §1

SpBzz1-D2 = molecular target: SpBzz1-D2
Procedure, shortened: as §1

SpCyk3 = molecular target: SpCyk3
Procedure, shortened: as §1

SpHof1 = molecular target: SpHof1
Procedure, shortened: as §1

SpHof1-2 = molecular target: SpHof1-2
Procedure, shortened: as §1

SpHof1-3 = molecular target: SpHof1-3
Procedure, shortened: as §1

SpHse1 = molecular target: SpHse1
Procedure, shortened: as §1

SpLsb1 = molecular target: SpLsb1
Procedure, shortened: as §1

SpLsb4 = molecular target: SpLsb4
Procedure, shortened: as §1

SpMyo1 = molecular target: SpMyo1
Procedure, shortened: as §1

SpNbp2 = molecular target: SpNbp2
Procedure, shortened: as §1

SpPex13 = molecular target: SpPex13
Procedure, shortened: as §1

SpRvs167 = molecular target: SpRvs167
Procedure, shortened: as §1

SpSla1-D1-D2 = molecular target: SpSla1-D1-D2
Procedure, shortened: as §1

SpSla1-D3 = molecular target: SpSla1-D3
Procedure, shortened: as §1

AgAbp1 = molecular target: AgAbp1
Procedure, shortened: as §1

AgBbc1 = molecular target: AgBbc1
Procedure, shortened: as §1

AgBem1-D1 = molecular target: AgBem1-D1
Procedure, shortened: as §1

AgBzz1-D1 = molecular target: AgBzz1-D1
Procedure, shortened: as §1

AgBzz1-D2 = molecular target: AgBzz1-D2
Procedure, shortened: as §1

AgCyk3 = molecular target: AgCyk3
Procedure, shortened: as §1

AgFus1 = molecular target: AgFus1
Procedure, shortened: as §1

AgHof1 = molecular target: AgHof1
Procedure, shortened: as §1

AgHse1 = molecular target: AgHse1
Procedure, shortened: as §1

AgLsb1 = molecular target: AgLsb1
Procedure, shortened: as §1

AgLsb4 = molecular target: AgLsb4
Procedure, shortened: as §1

AgMyo5 = molecular target: AgMyo5
Procedure, shortened: as §1

AgNbp2 = molecular target: AgNbp2
Procedure, shortened: as §1

AgRvs167 = molecular target: AgRvs167
Procedure, shortened: as §1

AgSho1 = molecular target: AgSho1
Procedure, shortened: as §1

AgSla1-D1-D2 = molecular target: AgSla1-D1-D2
Procedure, shortened: as §1

AgSla1-D3 = molecular target: AgSla1-D3
Procedure, shortened: as §1

CaAbp1-D1 = molecular target: CaAbp1-D1
Procedure, shortened: as §1

CaAbp1-D2 = molecular target: CaAbp1-D2
Procedure, shortened: as §1

CaBbc1 = molecular target: CaBbc1
Procedure, shortened: as §1

CaBem1-D1 = molecular target: CaBem1-D1
Procedure, shortened: as §1

CaBzz1-D1 = molecular target: CaBzz1-D1
Procedure, shortened: as §1

CaBzz1-D2 = molecular target: CaBzz1-D2
Procedure, shortened: as §1

CaCyk3 = molecular target: CaCyk3
Procedure, shortened: as §1

CaFus1 = molecular target: CaFus1
Procedure, shortened: as §1

CaHof1 = molecular target: CaHof1
Procedure, shortened: as §1

CaHse1 = molecular target: CaHse1
Procedure, shortened: as §1

CaLsb1 = molecular target: CaLsb1
Procedure, shortened: as §1

CaLsb4 = molecular target: CaLsb4
Procedure, shortened: as §1

CaMyo5 = molecular target: CaMyo5
Procedure, shortened: as §1

B1: unnamed (peptide)
chain: APPPPPRRATPEKKP
SPOT peptide array binding signal intensity (CaNbp2): 53 | SPOT peptide array binding signal intensity (CaRvs167): 94.7 | SPOT peptide array binding signal intensity (CaRvs167-3): 1 | SPOT peptide array binding signal intensity (CaSho1): ≤ 0 | SPOT peptide array binding signal intensity (CaSla1-D1-D2): 1170 | SPOT peptide array binding signal intensity (CaSla1-D3): 3 | SPOT peptide array binding signal intensity (ScAbp1): 69 | SPOT peptide array binding signal intensity (ScBbc1): 54.8 | SPOT peptide array binding signal intensity (ScBem1-D1): ≤ 0 | SPOT peptide array binding signal intensity (ScBzz1-D1): 14 | SPOT peptide array binding signal intensity (ScBzz1-D2): 10 | SPOT peptide array binding signal intensity (ScCyk3): ≤ 0 | SPOT peptide array binding signal intensity (ScFus1): 3 | SPOT peptide array binding signal intensity (ScHof1): 9.75 | SPOT peptide array binding signal intensity (ScHse1): 30 | SPOT peptide array binding signal intensity (ScLsb1): 43.8 | SPOT peptide array binding signal intensity (ScLsb2): 9 | SPOT peptide array binding signal intensity (ScLsb3): 1690 | SPOT peptide array binding signal intensity (ScLsb4): 375 | SPOT peptide array binding signal intensity (ScMyo3): 111 | SPOT peptide array binding signal intensity (ScMyo5): 29.5 | SPOT peptide array binding signal intensity (ScNbp2): ≤ 0 | SPOT peptide array binding signal intensity (ScPex13): 89.2 | SPOT peptide array binding signal intensity (ScRvs167): 963 | SPOT peptide array binding signal intensity (ScSho1): 56 | SPOT peptide array binding signal intensity (ScSla1-D1-D2): 459 | SPOT peptide array binding signal intensity (ScSla1-D3): 3.25 | SPOT peptide array binding signal intensity (SpAbp1-D1): 165 | SPOT peptide array binding signal intensity (SpBbc1): 2.5 | SPOT peptide array binding signal intensity (SpBzz1-D1): 814 | SPOT peptide array binding signal intensity (SpBzz1-D2): 1.25 | SPOT peptide array binding signal intensity (SpCyk3): 3 | SPOT peptide array binding signal intensity (SpHof1): 15.8 | SPOT peptide array binding signal intensity (SpHof1-2): 17 | SPOT peptide array binding signal intensity (SpHof1-3): 270 | SPOT peptide array binding signal intensity (SpHse1): 42.5 | SPOT peptide array binding signal intensity (SpLsb1): 10.2 | SPOT peptide array binding signal intensity (SpLsb4): 1240 | SPOT peptide array binding signal intensity (SpMyo1): 998 | SPOT peptide array binding signal intensity (SpNbp2): ≤ 0 | SPOT peptide array binding signal intensity (SpPex13): 1 | SPOT peptide array binding signal intensity (SpRvs167): 999 | SPOT peptide array binding signal intensity (SpSla1-D1-D2): 112 | SPOT peptide array binding signal intensity (SpSla1-D3): 3

B2: unnamed (peptide)
chain: TIRRRAPLSLLESHT
SPOT peptide array binding signal intensity (AgAbp1): 77 | SPOT peptide array binding signal intensity (AgBbc1): 20 | SPOT peptide array binding signal intensity (AgBem1-D1): 46.5 | SPOT peptide array binding signal intensity (AgBzz1-D1): 46 | SPOT peptide array binding signal intensity (AgBzz1-D2): 39 | SPOT peptide array binding signal intensity (AgCyk3): 1 | SPOT peptide array binding signal intensity (AgFus1): 895 | SPOT peptide array binding signal intensity (AgHof1): 47 | SPOT peptide array binding signal intensity (AgHse1): 730 | SPOT peptide array binding signal intensity (AgLsb1): 3.5 | SPOT peptide array binding signal intensity (AgLsb4): 99.5 | SPOT peptide array binding signal intensity (AgMyo5): ≤ 0 | SPOT peptide array binding signal intensity (AgNbp2): 397 | SPOT peptide array binding signal intensity (AgRvs167): 3 | SPOT peptide array binding signal intensity (AgSho1): 36 | SPOT peptide array binding signal intensity (AgSla1-D1-D2): 32 | SPOT peptide array binding signal intensity (AgSla1-D3): 11.5 | SPOT peptide array binding signal intensity (CaAbp1-D1): 475 | SPOT peptide array binding signal intensity (CaAbp1-D2): 324 | SPOT peptide array binding signal intensity (CaBbc1): 133 | SPOT peptide array binding signal intensity (CaBem1-D1): 21.5 | SPOT peptide array binding signal intensity (CaBzz1-D1): 40 | SPOT peptide array binding signal intensity (CaBzz1-D2): 58.8 | SPOT peptide array binding signal intensity (CaCyk3): 11.5 | SPOT peptide array binding signal intensity (CaFus1): 1540 | SPOT peptide array binding signal intensity (CaHof1): 0.5 | SPOT peptide array binding signal intensity (CaHse1): 47.5 | SPOT peptide array binding signal intensity (CaLsb1): 0.5 | SPOT peptide array binding signal intensity (CaLsb4): 130 | SPOT peptide array binding signal intensity (CaMyo5): ≤ 0 | SPOT peptide array binding signal intensity (CaNbp2): 3410 | SPOT peptide array binding signal intensity (CaRvs167): 19.3 | SPOT peptide array binding signal intensity (CaRvs167-3): 28.2 | SPOT peptide array binding signal intensity (CaSho1): 608 | SPOT peptide array binding signal intensity (CaSla1-D1-D2): 133 | SPOT peptide array binding signal intensity (CaSla1-D3): ≤ 0 | SPOT peptide array binding signal intensity (ScAbp1): 97 | SPOT peptide array binding signal intensity (ScBbc1): 16.5 | SPOT peptide array binding signal intensity (ScBem1-D1): 22.5 | SPOT peptide array binding signal intensity (ScBzz1-D1): 11.5 | SPOT peptide array binding signal intensity (ScBzz1-D2): 29.5 | SPOT peptide array binding signal intensity (ScCyk3): 57.5 | SPOT peptide array binding signal intensity (ScFus1): 731 | SPOT peptide array binding signal intensity (ScHof1): 3.5 | SPOT peptide array binding signal intensity (ScHse1): 2020 | SPOT peptide array binding signal intensity (ScLsb1): 2 | SPOT peptide array binding signal intensity (ScLsb2): ≤ 0 | SPOT peptide array binding signal intensity (ScLsb3): 272 | SPOT peptide array binding signal intensity (ScLsb4): 8 | SPOT peptide array binding signal intensity (ScMyo3): ≤ 0 | SPOT peptide array binding signal intensity (ScMyo5): 1 | SPOT peptide array binding signal intensity (ScNbp2): 1320 | SPOT peptide array binding signal intensity (ScPex13): 1 | SPOT peptide array binding signal intensity (ScRvs167): 48.5 | SPOT peptide array binding signal intensity (ScSho1): 1070 | SPOT peptide array binding signal intensity (ScSla1-D1-D2): 337 | SPOT peptide array binding signal intensity (ScSla1-D3): 0.5 | SPOT peptide array binding signal intensity (SpAbp1-D1): 508 | SPOT peptide array binding signal intensity (SpBbc1): 1 | SPOT peptide array binding signal intensity (SpBzz1-D1): 106 | SPOT peptide array binding signal intensity (SpBzz1-D2): ≤ 0 | SPOT peptide array binding signal intensity (SpCyk3): 2 | SPOT peptide array binding signal intensity (SpHof1): 148 | SPOT peptide array binding signal intensity (SpHof1-2): 3.5 | SPOT peptide array binding signal intensity (SpHof1-3): 504 | SPOT peptide array binding signal intensity (SpHse1): 598 | SPOT peptide array binding signal intensity (SpLsb1): 3 | SPOT peptide array binding signal intensity (SpLsb4): 135 | SPOT peptide array binding signal intensity (SpMyo1): ≤ 0 | SPOT peptide array binding signal intensity (SpNbp2): 350 | SPOT peptide array binding signal intensity (SpPex13): 7 | SPOT peptide array binding signal intensity (SpRvs167): 6.33 | SPOT peptide array binding signal intensity (SpSla1-D1-D2): 5 | SPOT peptide array binding signal intensity (SpSla1-D3): 4.5
